From PubChem BioAssay (NCI) come the findings set out here.

“And” between values parts separate entries of the source, which are not always exact repeats. Equal values may be shown once. This is part of a sample that, as a whole, favours compounds with a hit. Of some 83,000 tested, about 20% had one in any assay.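 The endpoint reported here, percent growth, reads 100 for growth as untreated, 0 for no net growth and -100 for all cells dead.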 The source made the active and inactive calls. Rule for the calls: active = growth percent below 10; inactive = the rest.

In one assay the test system is UACC-62 melanoma. Put plainly: NCI-60 one-dose screen, 48 h (100 = growth as untreated, 0 = no growth, -100 = all killed). The note with it: 10 µM unless noted.
A further assay relates to TK-10 renal. Described as above. The note with it: 10 µM unless noted.

For the compound `COC(=O)[C@]1(C)CCC[C@@]2(C)[C@@H]3C[C@@H]4[C@H]5C[C@@]3(CC[C@@H]21)C[C@@]45C`, the growth was -98.2% [100 µM] (active) and -85.1% [100 µM] (active) with UACC-62 melanoma; -88.2% [100 µM] (active) and -65.7% [100 µM] (active) with TK-10 renal.

In the case of `CC1(C)CCC2(C(=O)O)C(O)CC3(C)C(=CCC4C5(C)CCC(OC6OCC(O)C(O)C6OC6OCC(O)C(O)C6OC6OCC(O)C(OC7OC(CO)C(O)C(O)C7O)C6O)C(C)(C)C5CCC43C)C2C1` (stereo unspecified), the growth is 97.8% [100 µM] (inactive) and 5.39% [100 µM] (active) with UACC-62 melanoma; 116% [100 µM] (inactive) and 15.1% [100 µM] (inactive) with TK-10 renal.

In the case of `C=C1C(=O)OC2CC1C(OC(=O)/C=C/c1ccccc1)C/C(C)=C/CC/C(C)=C/CCC2(C)O` (stereo unspecified), the growth with UACC-62 melanoma was -95.6% [100 µM] (active) and -90.1% [100 µM] (active); in the assay on TK-10 renal, -99.2% [100 µM] (active) and -83.5% [100 µM] (active).

As for `Fc1cccc(F)c1C1SCc2nc3cc4ccccc4cc3n21` (stereo unspecified), the growth in the assay on UACC-62 melanoma is 21.7% [100 µM] (inactive) and 19.9% [100 µM] (inactive); with TK-10 renal, 27% [100 µM] (inactive) and 34.3% [100 µM] (inactive).

As to `CC1OC(OC2C(OC3CCC4(C)C(CCC5(C)C4CC=C4C6CC(C)(C)CCC6(C(=O)O)CCC45C)C3(C)CO)OCC(O)C2O)C(O)C(O)C1O` (stereo unspecified), the growth in the assay on UACC-62 melanoma was -94% [100 µM] (active) and -96.7% [100 µM] (active); in the assay on TK-10 renal it was -92.1% [100 µM] (active) and -100% [100 µM] (active).

On to `CC1=C(C2=C(C)C(=O)C(=O)c3cc(C)ccc32)c2ccc(C)cc2C(=O)C1=O`, for which the growth is -92.5% [100 µM] (active) and -100% [100 µM] (active) in the assay on UACC-62 melanoma; -100% [100 µM] (active) with TK-10 renal.

Regarding `O=C(/C=C/c1ccccc1)CCC1C(=O)c2ccccc2C1=O`, the growth in the assay on UACC-62 melanoma is 41.6% [100 µM] (inactive) and 19.1% [100 µM] (inactive); in the assay on TK-10 renal, 105% [100 µM] (inactive) and 77.6% [100 µM] (inactive).

As to `Cc1c2c(c(C)c3c[n+](C)ccc13)Oc1ccccc1O2`, the growth in the assay with UACC-62 melanoma is -77.7% [100 µM] (active) and -100% [100 µM] (active); in the assay with TK-10 renal it was -2.16% [100 µM] (active) and -100% [100 µM] (active).

Regarding `C=C1C(=O)C2=CC1CCC(=O)C1(C)CCC(OC(C)=O)C(C)(C)C1CC2O` (stereo unspecified), the growth in the assay on UACC-62 melanoma was -95.4% [100 µM] (active) and -100% [100 µM] (active); in the assay with TK-10 renal, -96% [100 µM] (active) and -89.5% [100 µM] (active).

On to `CC1=CC[C@@H]2[C@@H](CC[C@@]2(C)O)C(C)(C)[C@H]1CC[C@@H]1[C@@]2(C)CCC(=O)C(C)(C)O[C@@H]2CC[C@]1(C)O`, for which the growth was -76.1% [100 µM] (active) and -100% [100 µM] (active) with UACC-62 melanoma; 10.2% [100 µM] (inactive) and -99.3% [100 µM] (active) in the assay on TK-10 renal.

Consider `CC(C)(C)N/N=C(/Cc1nc2c3c(ccc2[nH]c1=O)C(=O)c1ccccc1C3=O)C(=O)NC1=C(Cl)C(=O)c2ccccc2C1=O`, for which the growth with UACC-62 melanoma is 22.1% [100 µM] (inactive) and 1.57% [100 µM] (active); in the assay with TK-10 renal, 59.3% [100 µM] (inactive) and -41.1% [100 µM] (active).

On to `CCOc1ccc(NC(=O)/C(=N\N)C(C(=O)OC)c2nc3ccc(Cl)cc3[nH]c2=O)cc1` (stereo unspecified), for which the growth with UACC-62 melanoma is 79.7% [100 µM] (inactive) and 57.3% [100 µM] (inactive); with TK-10 renal, 128% [100 µM] (inactive) and 85.6% [100 µM] (inactive).

Turning to `COc1ccc(OC)c(Cc2cnc3nc(N)nc(N)c3c2C)c1`, the growth with UACC-62 melanoma is 1.25% [100 µM] (active) and -100% [100 µM] (active); in the assay on TK-10 renal it was 27.5% [100 µM] (inactive) and -100% [100 µM] (active).

In the case of `Cn1c(COC(=O)NC2CCCCC2)c(COC(=O)NC2CCCCC2)c2ccc3cc(Cl)c(Cl)cc3c21`, the growth was -50.6% [100 µM] (active) with UACC-62 melanoma and -93.7% [100 µM] (active) with TK-10 renal.

With `COc1ccc2c(c1)C(N)=C(c1ccccc1)C2=O`, the growth in the assay with UACC-62 melanoma was 80.5% [100 µM] (inactive) and 28.2% [100 µM] (inactive); in the assay with TK-10 renal, 99.7% [100 µM] (inactive) and 3.68% [100 µM] (active).

As to `C[C@@H]1CCC([C@@H](C)[C@H]2CC[C@H]3[C@@H]4CC[C@H]5C[C@@H](O)CC[C@]5(C)[C@H]4CC[C@]23C)=NC1`, the growth in the assay with UACC-62 melanoma is -45.8% [100 µM] (active) and -54.1% [100 µM] (active); with TK-10 renal, 27.5% [100 µM] (inactive) and -69% [100 µM] (active).

In the case of `S=C1NC2=C(COc3ccccc32)C(c2ccc(Cl)cc2)N1` (stereo unspecified), the growth is -56.9% [100 µM] (active) and -100% [100 µM] (active) in the assay on UACC-62 melanoma; -3.55% [100 µM] (active) and -100% [100 µM] (active) in the assay with TK-10 renal.

`On1c(-c2ccccc2)nc2ccccc2c1=S`: the growth was -68.5% [100 µM] (active) and -97.5% [100 µM] (active) in the assay with UACC-62 melanoma; 1.71% [100 µM] (active) and -38.8% [100 µM] (active) with TK-10 renal.

As for `O=C(O)CCCOc1cc(-c2ccccc2F)nc2cc3c(cc12)OCO3`, the growth with UACC-62 melanoma was 11.6% [100 µM] (inactive) and -54.7% [100 µM] (active); with TK-10 renal it was 53.8% [100 µM] (inactive) and 2.37% [100 µM] (active).

In the case of `O=Cc1ccc(-c2ccc(-c3ccc(CO)s3)o2)s1`, the growth was -65% [100 µM] (active) and -100% [100 µM] (active) with UACC-62 melanoma; -35% [100 µM] (active) and -93.3% [100 µM] (active) with TK-10 renal.

For `COc1ccc2nc3c4c(nccc4c2c1)-c1ncccc1C3=O`, the growth was -95.8% [50 µM] (active) and -100% [50 µM] (active) with UACC-62 melanoma; -90.7% [50 µM] (active) and -100% [50 µM] (active) with TK-10 renal.

For the compound `C=c1c2ccccc2oc2nc3[nH]c(N)c(C#N)c(N)c3c(=N)c12`, the growth in the assay with UACC-62 melanoma is 44.5% [100 µM] (inactive) and 0.738% [100 µM] (active); with TK-10 renal, 43.9% [100 µM] (inactive) and -12.1% [100 µM] (active).

Turning to `Cc1cc(O)c2c(c1)C(=O)C(c1c(C)cc3c(c1O)C(=O)C1OC1C3=O)=CC2=O` (stereo unspecified), the growth was -91.9% [100 µM] (active) and -93.6% [100 µM] (active) in the assay with UACC-62 melanoma; -99.7% [100 µM] (active) and -86.5% [100 µM] (active) with TK-10 renal.

For the compound `COc1ccc(Nc2nc3ccc(C(F)(F)F)cc3nc2C(=O)O)cc1`, the growth in the assay with UACC-62 melanoma is -46.2% [100 µM] (active) and -91.5% [100 µM] (active); in the assay with TK-10 renal it was -10.5% [100 µM] (active) and -93.8% [100 µM] (active).

For the compound `Cc1ccc(NC(=S)C#N)cc1Cl`, the growth in the assay with UACC-62 melanoma is -35.5% [100 µM] (active) and -95.7% [100 µM] (active); in the assay on TK-10 renal, 7.58% [100 µM] (active) and -53.9% [100 µM] (active).

Take `CCOc1cc2c(cc1O)/C(=N\OC)C[C@@H]1[C@@H]2CC[C@]2(C)[C@@H](O)CC[C@@H]12`: the growth in the assay with UACC-62 melanoma is -31.9% [100 µM] (active) and -75.8% [100 µM] (active); with TK-10 renal, -12.5% [100 µM] (active) and -99.5% [100 µM] (active).

As for `O=C(CCc1ccccc1)ON1C(=S)NC(c2ccccc2)(c2ccccc2)C1=S`, the growth with UACC-62 melanoma was -47.5% [100 µM] (active) and -5.8% [100 µM] (active); in the assay with TK-10 renal it was -6.92% [100 µM] (active) and -21.7% [100 µM] (active).

Regarding `N=C1C(=N)c2ccccc2-c2ccccc21`, the growth with UACC-62 melanoma was 53.6% [100 µM] (inactive) and -56.4% [100 µM] (active); with TK-10 renal, 51.2% [100 µM] (inactive) and 3.24% [100 µM] (active).

Take `CC1(C)CCC[C@]2(C)[C@@H](C=O)C(C=O)=CC[C@@H]12`: the growth in the assay on UACC-62 melanoma is -87.9% [100 µM] (active) and 4.13% [100 µM] (active); in the assay on TK-10 renal, -6.19% [100 µM] (active) and -33.3% [100 µM] (active).

For the compound `C=C(C)C1CC2(C)C(C)CC(O)CC2C(OC(=O)C=C(C)C)C1O` (stereo unspecified), the growth in the assay with UACC-62 melanoma is 9.73% [100 µM] (active) and 41.9% [100 µM] (inactive); in the assay on TK-10 renal it was 17.2% [100 µM] (inactive) and 48.8% [100 µM] (inactive).

In the case of `CC1=CC[C@@H]2[C@@H](CC[C@@]2(C)O)C(C)(C)[C@H]1CC[C@@H]1[C@@]2(C)CC[C@@H](O)C(C)(C)O[C@@H]2CC[C@]1(C)O`, the growth in the assay with UACC-62 melanoma is -81.4% [100 µM] (active) and -96.9% [100 µM] (active); in the assay with TK-10 renal it was 12.5% [100 µM] (inactive) and -92.2% [100 µM] (active).

As for `COc1c(/C=C/C=O)cc2c(c1OC)OCO2`, the growth with UACC-62 melanoma is -90.2% [100 µM] (active) and -97.4% [100 µM] (active); in the assay on TK-10 renal, -2.29% [100 µM] (active) and -52.3% [100 µM] (active).

For the compound `CCOC(=O)COc1cc(-c2ccccc2F)nc2cc3c(cc12)OCO3`, the growth in the assay on UACC-62 melanoma was 69.3% [100 µM] (inactive) and 35.8% [100 µM] (inactive); in the assay on TK-10 renal, 126% [100 µM] (inactive) and 78.4% [100 µM] (inactive).

As for `CC1(C=O)CCC23COC4(CCC5C6(C)CCC(OC7OCC(OC8OC(CO)C(O)C(OC9OC(CO)C(O)C(O)C9O)C8OC8OCC(O)C(O)C8O)C(O)C7OC7OC(CO)C(O)C(O)C7O)C(C)(C)C6CCC5(C)C4(C)CC2O)C3C1` (stereo unspecified), the growth in the assay on UACC-62 melanoma was -69% [100 µM] (active) and -57.3% [100 µM] (active); in the assay on TK-10 renal, -87.3% [100 µM] (active) and -69.8% [100 µM] (active).

Take `COc1ccc2c(c1)C(OC)C1c3c(cc4c(c3-2)OCO4)CCN1C` (stereo unspecified): the growth was -93.1% [100 µM] (active) and -89.5% [100 µM] (active) in the assay with UACC-62 melanoma; -18.2% [100 µM] (active) and -91.5% [100 µM] (active) with TK-10 renal.

Turning to `CC1=C(Cl)C[C@@H](/C(C)=C\Cl)O[C@@]1(O)C(Br)Br`, the growth in the assay on UACC-62 melanoma is 70.8% [100 µM] (inactive) and -44.8% [100 µM] (active); with TK-10 renal, 101% [100 µM] (inactive) and -87.5% [100 µM] (active).

`CN1CCc2cc3c(c4c2C1C(O)c1ccccc1-4)OCO3` (stereo unspecified): the growth in the assay on UACC-62 melanoma was -88.3% [100 µM] (active) and -88.4% [100 µM] (active); with TK-10 renal, 9.4% [100 µM] (active) and -86.5% [100 µM] (active).

For `Cc1ccc(/C=N/Nc2cc(C)c3cccc(C)c3n2)s1`, the growth with UACC-62 melanoma was -91.7% [100 µM] (active) and -100% [100 µM] (active); with TK-10 renal it was -67.1% [100 µM] (active) and -100% [100 µM] (active).
